High-throughput results from PubChem.
Only some compounds are listed: those with a hit (about 32% of all), similar ones and a draw of the others.
CYP2C9 inh – blocks human cytochrome P450 2C9; P11712; CYP2C9 Supersomes, luciferin-H conversion, luminescence; inhibition, % at 5 µM; 96,000 tested, 20% active; AID 777;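 active = blocking of liver enzyme CYP2C9 beyond about 50% at 5 µM, limit read from the data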
PostGolgi ctrl – growth of the yeast control strain, post-Golgi counter-screen; inhibition, % at 10 µM; AID 738; efflux-deficient yeast background strain, growth absorbance A615, 16 h; 98,000 tested, 5% active
CYP2C19 inhib – inhibitors of human CYP2C19; P33261; CYP2C19 Supersomes, luciferin-H EGE luminescence, 30 min; inhibition, % at 5 µM; 96,000 tested, 21% active;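 active = CYP2C19 inhibition above a set limit at 5 µM in the primary screen, cut at about 50% in these data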;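 also: plate controls were negative control wells for no effect and 2.5 mM tranylcypromine positive control for full effect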
Target sequence (P33261 whole entry, looked up): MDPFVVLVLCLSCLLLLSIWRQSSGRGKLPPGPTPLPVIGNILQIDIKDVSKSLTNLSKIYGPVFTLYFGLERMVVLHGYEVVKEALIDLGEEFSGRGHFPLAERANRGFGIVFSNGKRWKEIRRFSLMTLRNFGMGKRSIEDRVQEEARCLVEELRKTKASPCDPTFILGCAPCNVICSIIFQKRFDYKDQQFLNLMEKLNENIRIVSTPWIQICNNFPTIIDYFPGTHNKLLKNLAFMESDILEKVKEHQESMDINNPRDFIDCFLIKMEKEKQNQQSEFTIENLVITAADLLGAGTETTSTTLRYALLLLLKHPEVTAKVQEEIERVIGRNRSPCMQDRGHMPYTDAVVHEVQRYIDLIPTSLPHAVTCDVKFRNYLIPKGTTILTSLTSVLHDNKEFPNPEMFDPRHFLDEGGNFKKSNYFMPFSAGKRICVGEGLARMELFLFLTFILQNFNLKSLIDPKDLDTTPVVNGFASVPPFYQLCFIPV
CYP2C9 activ – activators of human CYP2C9 | recombinant CYP2C9, luciferin-H conversion, luminescence; hits give high values; factor 1 = untreated enzyme, 0 = blocked | activation factor at 5 µM | P11712 | 96,000 tested, 1.4% active | AID 1024;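 active = activation factor of 2 or more for CYP2C9 at a 5 µM dose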;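 also: 0 = sulfaphenazole-blocked wells and 1 = vehicle-only wells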
PostGolgi yeast – growth inhibition of a yeast mutant, post-Golgi transport screen; inhibition, % at 10 µM; 98,000 tested, 0.9% active; post-Golgi transport phenotypic cell assay; AID 739;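 also: yeast cells grown in 1536-well plates; yeast grown about 18 h at 30C before absorbance read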
CYP2C19 act – activators of human cytochrome P450 2C19; recombinant CYP2C19, luciferin-H EGE luminescence; hits give high values; 0 = fully inhibited enzyme, 1 = untreated enzyme; 96,000 tested, under 10 active; activation factor at 5 µM; P33261;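 active = activation factor of at least 2 at 5 µM in the primary screen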;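 also: 0 = wells with 2.5 mM tranylcypromine and 1 = vehicle-only wells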
Numbers without * were called inactive. Rule as the data show it, unless noted: active = inhibition above about 30%; inactive = the rest.

For CC(=O)Nc1nc(C)c(Oc2ccccc2)c(=O)[nH]1 the results were CYP2C9 inh -8.1, PostGolgi ctrl -11.1, CYP2C19 inhib -5.8, CYP2C9 activ 1.1, PostGolgi yeast -5.2 and CYP2C19 act 1.1.
For Cc1oc(=O)c(NC(=O)c2cccc(Cl)c2)cc1C(=O)c1ccccc1 the results were CYP2C9 inh 5.8, PostGolgi ctrl 4.7, CYP2C19 inhib 24.9, CYP2C9 activ 0.9, PostGolgi yeast -3.9 and CYP2C19 act 0.8.
`CC(C)Cn1c(N)c(C(=O)COC(=O)CC23CC4CC(CC(C4)C2)C3)c(=O)n(C)c1=O` gave CYP2C9 inh 84.6*, PostGolgi ctrl -5.6, CYP2C19 inhib 62.7*, CYP2C9 activ 0.2, PostGolgi yeast 1.9 and CYP2C19 act 0.4.
COc1ccc(OC)c(Nc2cc(C)nc3ccccc23)c1 was read as CYP2C9 inh 49.6, PostGolgi ctrl 1.9, CYP2C19 inhib 55.9*, CYP2C9 activ 0.5, PostGolgi yeast 1.7 and CYP2C19 act 0.4.
COc1ccc2c(c1OC)C(=O)OC2Nc1ncc(Br)cc1Br (centres undefined) was read as CYP2C9 inh 1.0, PostGolgi ctrl 2.7, CYP2C19 inhib 0.3, CYP2C9 activ 1, PostGolgi yeast -1.3 and CYP2C19 act 1.
`CC(=O)N1c2c(cc(Br)cc2S(=O)(=O)N2CCN(c3ccccn3)CC2)CC1C` (centres undefined) gave CYP2C9 inh 67.1*, PostGolgi ctrl 0.0, CYP2C19 inhib 31.4, CYP2C9 activ 0.3, PostGolgi yeast 0.9 and CYP2C19 act 0.7.
`COc1cccc(NC(=O)CCCn2c(=S)[nH]c3ccccc3c2=O)c1` gave CYP2C9 inh 78.0*, PostGolgi ctrl 15.2, CYP2C19 inhib 63.3*, CYP2C9 activ 0.2, PostGolgi yeast -24.9 and CYP2C19 act 0.4.
CC(=O)NS(=O)(=O)c1ccc(NC(=O)C(Sc2ccccc2)c2ccccc2)cc1 (centres undefined) was read as CYP2C9 inh 34.7, PostGolgi ctrl 5.7, CYP2C19 inhib 11.5, CYP2C9 activ 0.7, PostGolgi yeast -11.5 and CYP2C19 act 0.9.
Screening Fc1cccc(Cl)c1Cn1nnc(-c2ccc(N3CCOCC3)cc2)n1 returned CYP2C9 inh -5.6, PostGolgi ctrl 13.0, CYP2C19 inhib -3.9, CYP2C9 activ 1.1, PostGolgi yeast -0.6 and CYP2C19 act 1.
For O=C(C1CCCN(S(=O)(=O)c2ccc(Br)s2)C1)N1CCCCCC1 (centres undefined) the results were CYP2C9 inh 12.0, PostGolgi ctrl 16.1, CYP2C19 inhib 63.4*, CYP2C9 activ 0.9, PostGolgi yeast 4.5 and CYP2C19 act 0.4.
`N#CC(C(=O)Nc1ccc(Cl)c(Cl)c1)=C1Nc2ccccc2N1` gave CYP2C9 inh 6.6, PostGolgi ctrl 9.5, CYP2C19 inhib 3.9, CYP2C9 activ 0.9, PostGolgi yeast 1.5 and CYP2C19 act 1.
COc1ccccc1NC(=O)c1cccc(NC(=O)c2ccco2)c1 was read as CYP2C9 inh -176.1, PostGolgi ctrl 0.0, CYP2C19 inhib 2.2, CYP2C9 activ 2.8*, PostGolgi yeast -0.5 and CYP2C19 act 1.
Screening CC(Sc1nnc(Cn2c(=O)sc3ccccc32)n1C)c1ccccc1 (centres undefined) returned PostGolgi ctrl 5.0 and PostGolgi yeast 4.0.
For Cc1cc(C)n(-c2nc3c(c(=O)[nH]c(=O)n3C)n2CCc2ccccc2)n1 the results were CYP2C9 inh 1.7, PostGolgi ctrl 55.9*, CYP2C19 inhib 24.7, CYP2C9 activ 1, PostGolgi yeast -2.9 and CYP2C19 act 0.8.
Screening CN(c1ccccc1)C(c1ccc(F)cc1)c1nnnn1C1CCCC1 (centres undefined) returned CYP2C9 inh 82.1*, PostGolgi ctrl 9.4, CYP2C19 inhib 90.3*, CYP2C9 activ 0.2, PostGolgi yeast -1.8 and CYP2C19 act 0.1.
`CCSc1nnc(NC(=O)COc2cccc3ccccc23)s1` gave CYP2C9 inh 56.9*, PostGolgi ctrl 4.7, CYP2C19 inhib 21.7, CYP2C9 activ 0.4, PostGolgi yeast -10.4 and CYP2C19 act 0.8.
O=c1c(=NNc2ccccc2Cl)c(=O)c2ccccc12 was read as CYP2C9 inh 32.4, PostGolgi ctrl 18.8, CYP2C19 inhib 60.3*, CYP2C9 activ 0.7, PostGolgi yeast -0.8 and CYP2C19 act 0.4.
Screening O=C(NC1CCCC1)C1CC1c1ccccc1 (centres undefined) returned CYP2C9 inh 63.3*, PostGolgi ctrl 4.4, CYP2C19 inhib 73.4*, CYP2C9 activ 0.4, PostGolgi yeast 11.5 and CYP2C19 act 0.3.
For CN(C)/C=N/c1ncc(C(=O)c2ccc3ccccc3c2)s1 the results were CYP2C9 inh -127.9, PostGolgi ctrl 16.6, CYP2C19 inhib 53.2*, CYP2C9 activ 2.3*, PostGolgi yeast 2.4 and CYP2C19 act 0.5.
Screening COc1ccc2c(c1)CCc1c(C(=O)NCCCn3ccnc3)noc1-2 returned CYP2C9 inh 68.7*, PostGolgi ctrl 0.0, CYP2C19 inhib 81.9*, CYP2C9 activ 0.3, PostGolgi yeast 2.3 and CYP2C19 act 0.2.
Screening CCOC(=O)CSc1ncc(OC)c(Sc2ccc(Cl)cc2)n1 returned CYP2C9 inh 57.5*, PostGolgi ctrl 23.4, CYP2C19 inhib 30.0, CYP2C9 activ 0.4, PostGolgi yeast 24.0 and CYP2C19 act 0.7.
O=c1[nH]c(NCCO)nc2c1C1(CCCC1)Cc1ccccc1-2 was read as CYP2C9 inh 25.5, PostGolgi ctrl 14.6, CYP2C19 inhib 7.0, CYP2C9 activ 0.7, PostGolgi yeast -1.2 and CYP2C19 act 0.9.
`Cc1cc(C(=O)CSc2nc(N)cc(=O)[nH]2)c(C)n1CCc1ccc(F)cc1` gave CYP2C9 inh 10.7, PostGolgi ctrl 17.9, CYP2C19 inhib 26.6, CYP2C9 activ 0.9, PostGolgi yeast 4.1 and CYP2C19 act 0.7.
`CCc1ccc(CC)c(S(=O)(=O)Nc2ccc(C(=O)O)c(O)c2)c1` gave CYP2C9 inh 83.2*, PostGolgi ctrl -5.5, CYP2C19 inhib 8.5, CYP2C9 activ 0.2, PostGolgi yeast -21.2 and CYP2C19 act 0.9.
For COc1ccc(C(O)(C(=O)NNc2ccc(C)cc2)c2cccs2)cc1 (centres undefined) the results were CYP2C9 inh 24.1, PostGolgi ctrl -6.2, CYP2C19 inhib 76.8*, CYP2C9 activ 0.8, PostGolgi yeast 21.5 and CYP2C19 act 0.2.
CCc1c(C)nc2ncnn2c1N1CCC(C(=O)Nc2ccccc2)CC1 was read as CYP2C9 inh 65.5*, PostGolgi ctrl 2.2, CYP2C19 inhib 95.0*, CYP2C9 activ 0.3, PostGolgi yeast -3.1 and CYP2C19 act 0.1.
`COc1ccc(N=c2oc3c(OC)cccc3cc2C(=O)NCc2ccco2)cc1OC` gave CYP2C9 inh 72.4*, PostGolgi ctrl 5.2, CYP2C19 inhib 50.1*, CYP2C9 activ 0.3, PostGolgi yeast -5.8 and CYP2C19 act 0.5.
`CSCCC(NC(N)=O)C(=O)NCc1ccc(Cl)cc1` (centres undefined) gave CYP2C9 inh 3.0, PostGolgi ctrl -12.0, CYP2C19 inhib 27.4, CYP2C9 activ 1, PostGolgi yeast 9.3 and CYP2C19 act 0.7.
O=C(Nc1cnn(Cc2ccc(Cl)cc2)c1)c1cnccn1 was read as CYP2C9 inh 62.1*, PostGolgi ctrl 1.2, CYP2C19 inhib 41.7, CYP2C9 activ 0.4, PostGolgi yeast -3.1 and CYP2C19 act 0.6.
`Cc1nc2cc(F)ccc2n1C1CCN(S(=O)(=O)c2ccccc2)CC1` gave CYP2C9 inh 74.0*, PostGolgi ctrl 13.6, CYP2C19 inhib 38.4, CYP2C9 activ 0.3, PostGolgi yeast 6.0 and CYP2C19 act 0.6.
